Results published in PubChem BioAssay AID624125 (The Scripps Research Institute Molecular Screening Center, 2012).
“And” between values parts separate entries of the source, which are not always exact repeats. Identical values can stand only once. The whole screen tested about 360,000 compounds, of which about 2,600 (0.72%) were called active.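 The calls were made as follows: active = inhibition above its plate's cutoff, the mean inhibition of sample wells plus 3 SD (cut at about 27% in these data); inactive = the rest.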 The full list was thinned out, with actives kept by preference.

biological target: Muscarinic acetylcholine receptor M4 (Homo sapiens) (UniProt P08173); experiment: human M4 muscarinic receptor antagonists, primary screen, CHO cells, Fluo-8 calcium fluorescence (AID 624125); conditions: CHO-hM4 cells, ACh EC80, Fluo-8 calcium fluorescence; at 3 µM; hits give high values;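 also: 0% = acetylcholine EC80 with DMSO and 100% = DMSO without agonist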
Sequence (P08173 whole entry, looked up): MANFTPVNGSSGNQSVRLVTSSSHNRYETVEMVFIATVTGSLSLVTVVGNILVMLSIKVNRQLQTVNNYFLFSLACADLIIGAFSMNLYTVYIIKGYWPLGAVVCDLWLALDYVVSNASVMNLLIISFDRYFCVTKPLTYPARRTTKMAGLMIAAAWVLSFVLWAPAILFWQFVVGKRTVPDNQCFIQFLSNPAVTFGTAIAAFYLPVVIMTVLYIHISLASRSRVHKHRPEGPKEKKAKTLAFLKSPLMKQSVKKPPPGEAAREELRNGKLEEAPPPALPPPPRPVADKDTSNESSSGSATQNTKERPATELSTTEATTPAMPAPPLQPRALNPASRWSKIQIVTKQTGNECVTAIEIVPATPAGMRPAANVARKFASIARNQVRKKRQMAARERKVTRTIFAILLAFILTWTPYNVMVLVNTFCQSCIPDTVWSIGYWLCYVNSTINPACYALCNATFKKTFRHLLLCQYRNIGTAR

Structure (SMILES)	inhibition
N=c1c2c3c(sc2ncn1CCCN1CCOCC1)CCCCC3	10.8% (inactive)
Cn1c2c(c(=O)n(C)c1=O)C1c3ccccc3OCC1C(C)(C)O2 (centres undefined)	-10.5% (inactive)
COc1cc(-c2noc(C3CCCN(S(=O)(=O)c4cccc(Cl)c4)C3)n2)cc(OC)c1OC (centres undefined)	30.5% (active)
C#C[C@]1(O)CC[C@H]2[C@@H]3CCC4=CC(=O)CC[C@@H]4[C@H]3CC[C@@]21CC	-4.91% (inactive) and 3.68% (inactive)
COC(=O)/C(=C1\Oc2ccc(C(C)(C)C)cc2S1)C(F)(F)F	-0.07% (inactive)
CCN1CCN(c2cc3nc(C)n(Cc4ccccc4)c(=O)c3cc2NC(=O)c2ccccc2F)CC1	84.6% (active)
CC(C)(C)NC(=O)/C(=C/c1cccnc1)NC(=O)c1ccco1	-1.31% (inactive)
CCCCNC(=O)N1CCN(S(C)(=O)=O)CC1	10.9% (inactive)
CCn1c2ccccc2c2cc(NC(=S)N3CCOCC3)ccc21	3.52% (inactive)
CS(=O)(=O)N(Cc1ccc(Cl)cc1)c1ccc(C(=O)NCCSCc2ccco2)cc1	13.9% (inactive)
O=C(NCC(c1cccs1)N1CCOCC1)c1cc(Cl)ccc1[N+](=O)[O-] (centres undefined)	-29.6% (inactive)
COc1ccc(-c2nc(N)sc2C2(O)C(=O)Nc3c(Br)cc(F)cc32)cc1OC (centres undefined)	-0.95% (inactive)
CCCCCCn1c(=O)n2n(c1=O)C[C@]1(OC(=O)NCc3ccc(OC)c(OC)c3)CN(S(=O)(=O)c3ccc(C)cc3)C[C@]1(O)C2	-8.79% (inactive)
CCCOCC(O)CC(CC)C(=O)NNC(=S)Nc1ccccc1 (centres undefined)	-8.64% (inactive)
CCOC(=O)[C@H]1[C@H]2COc3cc(OC)ccc3[C@@H]2N2C(=O)CN(Cc3ccc(Cl)cc3)C(=O)[C@@]12C	2.23% (inactive)
O=C(CN1CCc2ccccc21)NC(c1ccccc1)c1ccccc1	-1.96% (inactive)
COc1ccccc1C(CNC(=O)c1ccc(C)c(S(=O)(=O)N2CCCCC2)c1)N(C)C (centres undefined)	51.6% (active)
C#CC(CCN1CCCCC1)(OC)c1ccccc1 (centres undefined)	44.6% (active)
O=C(Nc1ccccc1C(=O)N1CCOCC1)c1ccc(Cl)cc1	-14.3% (inactive)
COc1ccc(C(CNC(=O)c2cccc(S(=O)(=O)Nc3ccc(Br)cc3)c2)N(C)C)cc1 (centres undefined)	1.87% (inactive)
O=C(O)C(c1cccs1)C1(O)CCCCC1 (centres undefined)	5.22% (inactive)
CCC1C=C(c2ccccc2)C=CN=C1N(CC)CC (centres undefined)	35% (active)
COc1ccccc1C(=O)NC(=O)COC(=O)c1ccco1	-3.72% (inactive)
Cc1cccc(CSc2nc3c(c(=O)n2C)SCC3)c1	30.4% (active)
Cc1nn(-c2ccccc2)c2c1c(C)c(CCC(=O)NCC1CCCO1)c(=O)n2C (centres undefined)	-9.84% (inactive)

Structure (SMILES)	inhibition
Cc1ccc(C)c(NC(=O)C(OC(=O)c2ccc(C)s2)c2ccccc2)c1 (centres undefined)	-13.1% (inactive)
CCC(Oc1ccccc1)C(=O)NCc1cccnc1 (centres undefined)	-2.11% (inactive)
Cc1ccc(C)c(S(=O)(=O)Nc2cccc(-n3cnnn3)c2)c1	4.01% (inactive)
COc1ccccc1CNc1nc(Nc2ccccc2Cl)c2sccc2n1	3.54% (inactive)
COc1cccc(-c2noc(C3CCCN(C(=O)c4ccc(F)cc4)C3)n2)c1 (centres undefined)	-18% (inactive)
Cc1ccc(NS(=O)(=O)c2cc3c(cc2C)NC(=O)CO3)cc1	2.56% (inactive)
CCOC(=O)C1(Cc2ccccc2C)CCCN(C(=O)CN2C(=O)CSC2=O)C1 (centres undefined)	4.46% (inactive)
CCc1nc2c(OCc3ccccc3)cccn2c1N(C)C(=O)c1ccco1	8.33% (inactive)
C=CC1=C(C(=O)O)N2C(=O)[C@@H](NC(=O)/C(=N/OCC(=O)O)c3csc(N)n3)[C@H]2SC1	-12.2% (inactive)
O=C(Cc1csc(Nc2nc(=S)[nH]c3ccccc23)n1)NCCCN1CCN(c2cccc(Cl)c2)CC1	32.6% (active)
COc1ccc(C(=O)N2CCCCC2c2cc(C(=O)Nc3ccccc3)no2)cc1 (centres undefined)	-6.76% (inactive)
CN(C)Cc1ccc(F)cc1Sc1cc(Cl)ccc1Cl	43.8% (active)
CCN1CCN(CC(=O)c2cc(OC)c(OC)c(OC)c2)CC1	3.39% (inactive)
Nc1nnc(SCC(=O)Nc2ccc3nc(SCC(=O)Nc4ccccc4)sc3c2)s1	40.5% (active)
c1ccc2c(c1)CSc1sccc1C2=C1CCNCC1	97.6% (active)
CN(C)CCCNC(=O)c1cc(C(=O)Cc2ccc(Cl)cc2)c[nH]1	-5.01% (inactive)
CCOC(=O)C1=CN(Cc2ccc(Br)cc2)S(=O)(=O)NC1C (centres undefined)	-12.5% (inactive)
Cc1cccc(CS(=O)(=O)c2ncc(Cl)c(C(=O)Nc3ccc(F)cc3)n2)c1	33.5% (active)
CCOc1ccc(NC(=O)C2CC(=O)N=C(N)S2)cc1 (centres undefined)	-0.59% (inactive)
CCOCCCN1C(=O)CN(C2CCCCC2)C(=O)C1c1ccc(OCC)c(OC)c1 (centres undefined)	5.54% (inactive)
CCCCCC(O)(CCN1CCCCC1)c1ccccc1 (centres undefined)	98.9% (active)
CSCCC1NC(=O)N(CC(=O)Nc2cccc(S(=O)(=O)N3CCCCCC3)c2)C1=O (centres undefined)	-15.2% (inactive)
CCc1ccc(/C=N/NC(=O)c2nnn(-c3nonc3N)c2CN2CCc3ccccc32)cc1	6.06% (inactive)
O=C(CS(=O)(=O)Cc1ccccc1)Nc1cccnc1	-2.16% (inactive)
Cc1ccc(C(C)C)cc1OCCN1CCCC1	9.89% (inactive)

Structure (SMILES)	inhibition
CCCCN1C(N)=NC[C@@H]1CC1CCCCC1	-1.98% (inactive)
O=C(NC(Cc1ccc(O)cc1)C(=O)O)/C(=C/c1ccccc1)NC(=O)c1ccccc1 (centres undefined)	0.71% (inactive)
CC(C)(C)C(=O)/C(C#N)=C/c1ccc(O)cc1	3.63% (inactive)
C=CC[C@@H](CC(=O)N[C@@H](CO)Cc1ccccc1)C(=O)NCCOC(=O)[C@@H](CC=C)CC(=O)OC(C)(C)C	-5.01% (inactive)
Cc1ccc(OCCCC(=O)N2CCOCC2)c(C)c1	-1.8% (inactive)
CC(=O)NC(c1cccc(F)c1)c1nc(-c2cccc(F)c2)cs1 (centres undefined)	-12% (inactive)
O=C1CCCC(O)=C1N=Nc1ccc2ncsc2c1	9.09% (inactive)
COc1cccc(CNCCc2c[nH]c3ccccc23)c1OCc1ccccc1F	27.2% (active)
CCC(C(=O)Nc1ccc(C(C)C)cc1)c1ccccc1 (centres undefined)	23.7% (inactive)
COc1ccc([C@H]2C[C@@H](n3cc(COC(=O)c4ccccc4)nn3)[C@H](O)CN2C(=O)c2cccs2)cc1	-7.8% (inactive)
CCc1nc2c(OCc3ccc(C(F)(F)F)cc3)cccn2c1N(C)C(=O)CC(C)C	3.96% (inactive)
Cc1ccc(OCc2cc(C(=O)N(C)CCn3ccnc3C)no2)cc1C	-0.14% (inactive)
COc1ccc(-c2cn(-c3ccc(C)cc3)c(=O)n2CC(=O)Nc2ccc(OC)c(OC)c2)cc1	4.43% (inactive)
CCOC(=O)c1ccccc1NC(=O)COC(=O)CCC(=O)N1CCOCC1	2.73% (inactive)
CC(C)=CCCC1(C)C=Cc2c(ccc3c2[nH]c2cc(O)c(C)cc23)O1 (centres undefined)	-7.94% (inactive)
CCS(=O)(=O)c1ccc2c(c1)N(S(=O)(=O)c1ccccc1)CC(C(=O)O)O2 (centres undefined)	0.74% (inactive)
COc1cc(NC(=O)COC(=O)CSc2ccc3ccccc3c2)c(C)cc1[N+](=O)[O-]	-8.64% (inactive)
CCn1c(CNC(=O)c2cc(OC)c(OC)c(OC)c2)cc2cc(C)ccc21	28.2% (active)
Cn1c(CCC(=O)Nc2ccccc2F)nnc1SCC(=O)Nc1ccccc1Cl	-10.1% (inactive)
COc1cc(OC)cc(-c2nnc(SCC(=O)Nc3ccc(C(=O)O)cc3)s2)c1	3.22% (inactive)
COc1ccc(S(=O)(=O)NC2(C(F)(F)F)N=C3SCCN3C2=O)cc1 (centres undefined)	-9.21% (inactive)
CCS(=O)(=O)N1CCCC(C(=O)NCCCN(C)Cc2ccccc2)C1 (centres undefined)	6.16% (inactive)
Cc1c(C(=O)NC2CCCCC2)oc2ccccc12	-11.4% (inactive)
COc1ccc(S(=O)(=O)N2CCCC(C(=O)N3CCN(C)CC3)C2)cc1C (centres undefined)	-3.22% (inactive)
O=C(C1CCN(CC2CCCCC2)CC1)N1CCCC1	-6.1% (inactive)

Structure (SMILES)	inhibition
Cn1nc(C(F)(F)F)c(C(=O)Nc2cccc(C(F)(F)F)c2)c1SCc1ccc(Cl)cc1	33.8% (active)
CC(C)(C)NC(=O)COc1ccc(CNc2ccc3[nH]c(=O)[nH]c3c2)cc1	-1.92% (inactive)
Cc1cccc(C)c1Nc1nnc(SCC(=O)NCCCN2CCCC2=O)s1	-0.57% (inactive)
Nc1scc[n+]1Cc1cccc2cccnc12	-7.43% (inactive)
Cc1cc(=O)[nH]c(N/N=C/c2ccc3c(c2)OCCO3)n1	29.5% (active)
CSc1nc2nc(-c3cccc(C(F)(F)F)c3)ccn2n1	-1.52% (inactive)
O=C(CN1CCN(Cc2ccccc2)CC1)Nc1ccc(F)c(F)c1	13% (inactive)
CC(C)Nc1nnc(SC(C)C(=O)N(C)C2CCCCC2)s1 (centres undefined)	3.18% (inactive)
CN(C)Cc1ccccc1C1(O)c2ccccc2CSc2ccccc21 (centres undefined)	22.2% (inactive)
CCCn1nc(C(=O)N2CCCc3ccccc32)c2ccccc2c1=O	3.11% (inactive)
O=C1CC[C@@H](C(=O)N2CSC[C@@H]2C(=O)Nc2ccc(C(F)(F)F)cc2)N1	-9.06% (inactive)
OCCC1CN(Cc2ccc3nsnc3c2)CCN1C1CCCCC1 (centres undefined)	26.8% (active)
NS(=O)(=O)c1ccc(CCNC(=O)c2ccc([N+](=O)[O-])cc2[N+](=O)[O-])cc1	5.77% (inactive)
CCc1ccccc1NC(=O)NCCN1CCCCC1	4.05% (inactive)
O=C(c1ccccc1)C(O)(CN1CCCCC1)c1ccccc1 (centres undefined)	5.71% (inactive)
O=[N+]([O-])c1ccc(CN2CC(N3CC=CC3)CS2(=O)=O)cc1 (centres undefined)	-1.16% (inactive)
CC(C)N1CCC(N2CCN(Cc3cccnc3)CC2CCO)CC1 (centres undefined)	-8.19% (inactive)
O=[N+]([O-])c1c(NCCO)cc(Sc2nc3ccccc3s2)c2nonc12	74.6% (active)
CCOC(=O)CCCCCC(=O)Nc1ccc2c(c1)CC(=O)N([C@@H](C)CO)C[C@H](C)[C@@H](CN(C)Cc1ccccc1)O2	-3.74% (inactive)
CN=C1C=C/C(=N/N=c2\ccn(O)cc2C)C=C1C	11.9% (inactive)
CCOc1ccc(N(CC)S(=O)(=O)c2cccc3nsnc23)cc1	4.82% (inactive)
Nc1ccc(SCCN2C(=O)c3ccccc3C2=O)cc1	2.61% (inactive)
Cc1n[nH]c(=O)n1-c1ccc(Oc2ccccc2)cc1	-7.75% (inactive)
Cc1ccc2[nH]cc(CCCN3C(=O)c4ccccc4C3=O)c2c1	-6.81% (inactive)
